Reference: PubChem BioAssay (Tox21)
Values without a mark were called inactive. Inconclusive results are not listed. Where a call stands in place of a potency, no number is given. Calls of active or inactive are those of the source. Unless noted, calls come from the whole dose curve; as a rule, active = well fitted curve in the direction sought with a large enough effect in the repeat runs; inconclusive = weak or mixed curves; inactive = no such curve, though single readings can be large; an effect the other way counts as inactive or inconclusive.

Legend:
[1] = Human pregnane X receptor (PXR) small molecule agonists, qHTS cell viability counter screen (AID 1346977); note: nearly all actives have a fitted effect of over 50% in size
Summary of the method: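 PXR-Luc HepG2, 2,000 cells/well, 5% charcoal-stripped FBS; 5hr settle; cpd 24hr, 37C/5% CO2; CellTiter-Fluor at 23hr, read 1hr later (fluorescence).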

[2] = Caspase-3/7 induction in HepG2 cells by small molecules, qHTS assay (AID 1346978); note: nearly all actives have a fitted effect of over 15% in size
Summary of the method: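 Caspase-3/7 induction was measured by Caspase-Glo 3/7 luminescence (30 min, room temperature) after a 17 hr compound exposure of wild-type HepG2 cells seeded at 2,000 per well and pre-incubated 5 hr.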

[3] = Caspase-3/7 induction in CHO-K1 cells by small molecules, qHTS cell viability counter screen (AID 1346979); note: nearly all actives have a fitted effect of over 35% in size
Summary of the method: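 Cells (CHO-K1, wild type) are plated at 1,500 per well and incubated 5hr. Test compounds in DMSO are then pinned in, followed by 16hr at 37C and 5% CO2. Viability is read by CellTiter-Fluor fluorescence after 1hr.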

[4] = Caspase-3/7 induction in CHO-K1 cells by small molecules, qHTS assay (AID 1346980); note: nearly all actives have a fitted effect of over 15% in size
Summary of the method: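 Luminescent Caspase-Glo 3/7 read (30min, room temperature) quantified apoptosis induction. Cells were wild-type CHO-K1, treated with compound for 17hr at 37 C and 5% CO2.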

[5] = Caspase-3/7 induction in HepG2 cells by small molecules, qHTS cell viability counter screen (AID 1346981); note: series mostly up to about 92 µM; nearly all actives have a fitted effect of over 30% in size
Summary of the method: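 Wild-type HepG2 cells, 2,000/well, settled 5 hr at 37 C, 5% CO2 before compound addition. Viability read by CellTiter-Fluor fluorescence, reagent added after 16 hr compound exposure, then 1 hr at 37C, in the same wells as the caspase read.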

[6] = molecular target: Nuclear receptor subfamily 1 group I member 2 (Homo sapiens) (UniProt O75469); test: Human pregnane X receptor (PXR) small molecule agonists, qHTS assay (AID 1346982); note: nearly all actives have a fitted effect of over 35% in size; note: potency is the fitted concentration of half-maximal effect
Summary of the method: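 PXR-Luc HepG2 reporter cells (CYP3A4-driven luciferase) in 5% charcoal-stripped FBS medium, plated 5 h before compound addition, then treated 24 h at 37C. Luciferase read by ONE-Glo luminescence after 30 min at room temperature.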

[7] = molecular target: Acetylcholinesterase (Homo sapiens) (UniProt P22303); test: Acetylcholinesterase (AChE) small molecule antagonists: colormetric cell-based qHTS assay (AID 1347395; calls by dose curve; note: nearly all actives have a fitted effect of over 30% in size)
Sequence of Acetylcholinesterase (Homo sapiens) (P22303 whole entry, looked up): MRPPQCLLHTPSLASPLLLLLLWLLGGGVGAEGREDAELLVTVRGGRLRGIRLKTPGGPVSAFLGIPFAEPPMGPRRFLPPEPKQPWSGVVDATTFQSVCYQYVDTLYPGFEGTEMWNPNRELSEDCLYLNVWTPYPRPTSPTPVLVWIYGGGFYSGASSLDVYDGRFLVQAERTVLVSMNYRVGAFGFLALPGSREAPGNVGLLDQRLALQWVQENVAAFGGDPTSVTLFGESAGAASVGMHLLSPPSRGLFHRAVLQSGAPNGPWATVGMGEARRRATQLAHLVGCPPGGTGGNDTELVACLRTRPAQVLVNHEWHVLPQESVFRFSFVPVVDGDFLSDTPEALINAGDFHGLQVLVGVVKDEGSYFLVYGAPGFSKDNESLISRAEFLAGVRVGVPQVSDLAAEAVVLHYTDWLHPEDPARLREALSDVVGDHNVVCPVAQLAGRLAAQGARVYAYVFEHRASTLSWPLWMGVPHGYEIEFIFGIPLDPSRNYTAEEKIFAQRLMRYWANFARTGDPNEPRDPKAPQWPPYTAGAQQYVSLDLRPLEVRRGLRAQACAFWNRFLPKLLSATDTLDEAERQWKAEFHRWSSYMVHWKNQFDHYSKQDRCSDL
Summary of the method: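 Colorimetric read-out: DTNB detects thiocholine released when cellular AChE in SH-SY5Y cells hydrolyses acetylthiocholine. Cells attached overnight, received compound for 30 min at 37 C, then substrate mix for 90 min at 37 C.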

[8] = molecular target: Acetylcholinesterase (Homo sapiens) (UniProt P22303); test: Acetylcholinesterase (AChE) small molecule antagonists: enzyme-based qHTS assay (AID 1347397; calls by dose curve; note: nearly all actives have a fitted effect of over 55% in size); conditions: Potency: AChE enzyme activity inhibition
Summary of the method: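 Absorbance-based detection of thiocholine with DTNB served as the read-out. Recombinant human AChE was exposed to compound for 30 min at RT before a 10 min RT incubation with acetylthiocholine.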

[9] = molecular target: Acetylcholinesterase (Homo sapiens) (UniProt P22303); test: Acetylcholinesterase (AChE) small molecule antagonists: fluorescence cell-based qHTS assay (AID 1347398; calls by dose curve; note: nearly all actives have a fitted effect of over 50% in size); conditions: Potency: AChE activity
Summary of the method: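 Fluorimetric cell-based assay: intact SH-SY5Y cells, 30 min compound preincubation at 37 C, acetylthiocholine substrate with thiol probe Thiolite Green, 40 min RT development, fluorescence 490/520 nm.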

[10] = molecular target: Acetylcholinesterase (Homo sapiens) (UniProt P22303); test: Acetylcholinesterase (AChE) small molecule antagonists: enzyme-based qHTS assay with human liver microsomes (AID 1347399; calls by dose curve; note: nearly all actives have a fitted effect of over 60% in size); conditions: Potency: qHTS inhibition
Summary of the method: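 Recombinant human AChE (50 mU/mL in the enzyme mix) and human liver microsomes (0.25 mg/mL final) were preincubated with compound and NADPH (0.25 mg/mL final) for 30 min at 37 C. Acetylthiocholine/DTNB was then added; thiocholine was read colorimetrically after 10 min at room temperature.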

[11] = molecular target: Cytochrome P450 2D6 (Homo sapiens) (UniProt P10635); test: Cytochrome P450 Family 2 Subfamily D Member 6 (CYP2D6) small molecule antagonists: luciferase reporter qHTS assay (AID 1671196); note: series mostly up to about 120 µM; nearly all actives have a fitted effect of over 50% in size
Sequence of Cytochrome P450 2D6 (Homo sapiens) (P10635 whole entry, looked up): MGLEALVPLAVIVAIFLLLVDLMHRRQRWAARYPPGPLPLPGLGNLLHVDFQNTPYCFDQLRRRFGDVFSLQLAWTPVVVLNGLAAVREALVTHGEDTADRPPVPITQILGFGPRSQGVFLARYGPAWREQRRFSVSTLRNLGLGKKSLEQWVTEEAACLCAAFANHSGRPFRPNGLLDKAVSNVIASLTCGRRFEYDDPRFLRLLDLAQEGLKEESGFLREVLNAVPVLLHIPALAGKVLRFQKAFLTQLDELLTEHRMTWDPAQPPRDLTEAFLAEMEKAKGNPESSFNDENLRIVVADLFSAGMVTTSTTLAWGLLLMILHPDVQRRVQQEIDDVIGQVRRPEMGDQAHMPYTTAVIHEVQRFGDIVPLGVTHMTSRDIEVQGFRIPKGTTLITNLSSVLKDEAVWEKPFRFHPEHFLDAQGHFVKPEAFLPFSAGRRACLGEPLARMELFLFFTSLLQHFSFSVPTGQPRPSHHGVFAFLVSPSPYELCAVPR
Summary of the method: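 Cell-free P450-Glo system: CYP2D6 with proluciferin substrate was pre-incubated with compound for 10 min, then reacted with NADPH regeneration for 1 h at room temperature. Luciferin product was detected after 20 min, and data were reported as relative luminescence units.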

[12] = molecular target: Cytochrome P450 2C19 (Homo sapiens) (UniProt P33261); test: Cytochrome P450 Family 2 Subfamily C Member 19 (CYP2C19) small molecule antagonists: luciferase reporter qHTS assay (AID 1671197); note: nearly all actives have a fitted effect of over 65% in size; note: potency is the fitted concentration of half-maximal effect
Sequence of Cytochrome P450 2C19 (Homo sapiens) (P33261 whole entry, looked up): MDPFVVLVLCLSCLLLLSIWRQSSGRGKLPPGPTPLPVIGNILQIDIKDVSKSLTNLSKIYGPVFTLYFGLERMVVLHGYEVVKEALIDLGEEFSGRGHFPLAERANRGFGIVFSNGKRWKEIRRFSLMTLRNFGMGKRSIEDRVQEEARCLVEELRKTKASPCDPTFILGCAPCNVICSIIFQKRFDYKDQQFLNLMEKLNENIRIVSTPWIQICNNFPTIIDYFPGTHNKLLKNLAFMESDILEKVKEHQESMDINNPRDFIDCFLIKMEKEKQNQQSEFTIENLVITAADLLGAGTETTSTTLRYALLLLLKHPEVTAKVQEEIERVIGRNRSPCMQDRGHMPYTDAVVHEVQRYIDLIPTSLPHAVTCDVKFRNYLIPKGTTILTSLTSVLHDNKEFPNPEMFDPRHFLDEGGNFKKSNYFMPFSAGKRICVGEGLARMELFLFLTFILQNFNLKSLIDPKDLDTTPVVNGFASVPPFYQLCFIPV
Summary of the method: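 Enzyme-substrate mix with proluciferin substrate (P450-Glo CYP2C19 system) preincubated with compounds 10 min at room temperature; NADPH regeneration solution added, 37C for 1 h; detection reagent stops reaction, luminescence read after 20 min. Ketoconazole positive control.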

[13] = molecular target: Cytochrome P450 2C9 (Homo sapiens) (UniProt P11712); test: Cytochrome P450 Family 2 Subfamily C Member 9 (CYP2C9) small molecule antagonists: luciferase reporter qHTS assay (AID 1671198); note: nearly all actives have a fitted effect of over 50% in size; note: potency is the fitted concentration of half-maximal effect
Sequence of Cytochrome P450 2C9 (Homo sapiens) (P11712 whole entry, looked up): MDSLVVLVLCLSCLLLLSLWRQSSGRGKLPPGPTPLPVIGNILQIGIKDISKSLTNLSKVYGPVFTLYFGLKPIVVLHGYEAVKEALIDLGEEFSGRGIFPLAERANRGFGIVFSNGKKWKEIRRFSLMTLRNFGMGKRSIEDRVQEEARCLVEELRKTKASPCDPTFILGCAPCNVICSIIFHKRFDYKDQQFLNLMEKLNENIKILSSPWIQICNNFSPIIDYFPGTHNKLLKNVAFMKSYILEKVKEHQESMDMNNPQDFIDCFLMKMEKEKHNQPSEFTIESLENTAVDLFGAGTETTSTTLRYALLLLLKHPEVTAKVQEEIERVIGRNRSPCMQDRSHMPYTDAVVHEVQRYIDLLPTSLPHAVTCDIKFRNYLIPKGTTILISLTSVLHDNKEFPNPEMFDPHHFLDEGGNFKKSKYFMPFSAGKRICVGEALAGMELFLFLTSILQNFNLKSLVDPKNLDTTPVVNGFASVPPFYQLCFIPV
Summary of the method: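 Enzyme-substrate mix preincubated with compound 10 min at room temperature; reaction started with NADPH regeneration solution, 1 h 37C. Luminescent luciferin product read after 20 min detection reagent.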

[14] = molecular target: Cytochrome P450 1A2 (Homo sapiens) (UniProt P05177); test: Cytochrome P450 Family 1 Subfamily A Member 2 (CYP1A2) small molecule antagonists: luciferase reporter qHTS assay (AID 1671199); note: nearly all actives have a fitted effect of over 50% in size; note: potency is the fitted concentration of half-maximal effect
Sequence of Cytochrome P450 1A2 (Homo sapiens) (P05177 whole entry, looked up): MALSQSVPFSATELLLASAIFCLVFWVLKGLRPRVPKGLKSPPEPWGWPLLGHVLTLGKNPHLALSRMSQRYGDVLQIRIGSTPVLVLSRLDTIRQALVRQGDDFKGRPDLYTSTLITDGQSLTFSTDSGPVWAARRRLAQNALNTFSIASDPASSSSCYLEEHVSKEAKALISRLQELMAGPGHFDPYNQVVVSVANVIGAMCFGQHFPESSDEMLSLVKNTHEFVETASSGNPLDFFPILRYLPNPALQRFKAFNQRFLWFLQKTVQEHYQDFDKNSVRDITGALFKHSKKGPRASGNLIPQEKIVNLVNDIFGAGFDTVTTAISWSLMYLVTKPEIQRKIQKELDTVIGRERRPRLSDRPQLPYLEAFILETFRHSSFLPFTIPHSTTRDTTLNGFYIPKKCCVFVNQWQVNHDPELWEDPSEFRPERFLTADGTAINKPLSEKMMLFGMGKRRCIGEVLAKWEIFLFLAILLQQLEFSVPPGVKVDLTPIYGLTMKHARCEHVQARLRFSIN
Summary of the method: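 P450-Glo CYP1A2 enzyme–proluciferin substrate mix with compound 10 min at room temperature, then NADPH regeneration 1 h at room temperature. Luciferin detection reagent added, luminescence read after 20 min; furafylline positive control.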

[15] = molecular target: Voltage-gated inwardly rectifying potassium channel KCNH2 (Homo sapiens) (UniProt Q12809); test: Human Ether-a-go-go-Related Gene (hERG) channel small molecule antagonists: fluorescence cell-based qHTS assay (AID 1671200)
Sequence of Voltage-gated inwardly rectifying potassium channel KCNH2 (Homo sapiens) (Q12809 whole entry, looked up): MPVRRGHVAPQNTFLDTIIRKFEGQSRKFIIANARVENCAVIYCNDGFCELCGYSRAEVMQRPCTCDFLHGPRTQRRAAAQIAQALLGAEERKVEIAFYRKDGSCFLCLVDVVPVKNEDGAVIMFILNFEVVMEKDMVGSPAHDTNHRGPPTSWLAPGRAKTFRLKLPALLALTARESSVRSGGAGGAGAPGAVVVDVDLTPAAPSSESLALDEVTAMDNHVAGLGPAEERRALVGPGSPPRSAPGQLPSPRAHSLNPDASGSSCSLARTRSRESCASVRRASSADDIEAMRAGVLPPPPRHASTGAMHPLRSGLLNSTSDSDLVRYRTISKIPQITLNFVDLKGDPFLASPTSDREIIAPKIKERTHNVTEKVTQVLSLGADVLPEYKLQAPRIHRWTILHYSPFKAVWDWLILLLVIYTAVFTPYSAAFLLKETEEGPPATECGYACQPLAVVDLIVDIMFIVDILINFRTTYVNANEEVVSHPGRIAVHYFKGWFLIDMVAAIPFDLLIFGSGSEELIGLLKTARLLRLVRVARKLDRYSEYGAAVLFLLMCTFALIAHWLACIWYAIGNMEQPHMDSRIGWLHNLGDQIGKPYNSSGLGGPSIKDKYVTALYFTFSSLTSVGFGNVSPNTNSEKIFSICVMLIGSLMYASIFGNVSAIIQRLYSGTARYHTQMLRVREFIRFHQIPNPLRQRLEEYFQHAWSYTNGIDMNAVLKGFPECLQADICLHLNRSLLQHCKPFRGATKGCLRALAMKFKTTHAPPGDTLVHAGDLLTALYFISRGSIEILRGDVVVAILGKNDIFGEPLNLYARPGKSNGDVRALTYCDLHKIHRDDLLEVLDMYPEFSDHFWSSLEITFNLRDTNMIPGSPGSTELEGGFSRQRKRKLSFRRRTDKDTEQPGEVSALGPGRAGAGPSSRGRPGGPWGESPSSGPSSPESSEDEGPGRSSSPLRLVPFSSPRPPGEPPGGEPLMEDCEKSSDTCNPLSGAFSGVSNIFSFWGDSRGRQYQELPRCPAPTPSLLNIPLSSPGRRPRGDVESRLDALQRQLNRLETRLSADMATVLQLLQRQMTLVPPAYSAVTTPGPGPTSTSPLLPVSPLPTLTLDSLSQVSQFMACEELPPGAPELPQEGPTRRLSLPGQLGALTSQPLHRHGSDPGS
Summary of the method: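 Channel function was assessed by thallium flux. Cells seeded the previous day and kept at 37 C took up FluxOR II dye over 1 h in the dark at room temperature, then sat another 10 min before stimulation.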

[16] = molecular target: Cytochrome P450 3A4 (Homo sapiens) (UniProt P08684); test: Cytochrome P450 Family 3 Subfamily A Member 4 (CYP3A4) small molecule antagonists: luciferase reporter qHTS assay (AID 1671201); note: nearly all actives have a fitted effect of over 50% in size; note: potency is the fitted concentration of half-maximal effect
Sequence of Cytochrome P450 3A4 (Homo sapiens) (P08684 whole entry, looked up): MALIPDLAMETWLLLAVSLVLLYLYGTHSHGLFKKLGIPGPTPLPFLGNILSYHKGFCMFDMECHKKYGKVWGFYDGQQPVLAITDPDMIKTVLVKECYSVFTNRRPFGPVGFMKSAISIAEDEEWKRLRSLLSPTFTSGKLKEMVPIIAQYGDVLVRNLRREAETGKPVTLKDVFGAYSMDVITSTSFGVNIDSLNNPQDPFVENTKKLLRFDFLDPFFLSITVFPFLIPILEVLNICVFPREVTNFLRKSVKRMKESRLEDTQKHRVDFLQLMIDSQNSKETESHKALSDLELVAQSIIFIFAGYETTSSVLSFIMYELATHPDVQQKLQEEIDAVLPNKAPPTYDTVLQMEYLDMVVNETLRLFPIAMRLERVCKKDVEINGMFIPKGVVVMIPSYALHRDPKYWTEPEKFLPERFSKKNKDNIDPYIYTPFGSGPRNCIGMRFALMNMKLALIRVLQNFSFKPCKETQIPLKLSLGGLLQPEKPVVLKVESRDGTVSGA
Summary of the method: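 Compounds in DMSO were pin-transferred onto CYP3A4 enzyme-substrate mix and held 10 min at room temperature. NADPH regenerating solution started the reaction for 1 h; luciferin detection reagent stopped it, and luminescence was read after 20 min.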

[17] = molecular target: Nuclear receptor subfamily 1 group I member 2 (Rattus norvegicus) (UniProt Q9R1A7); test: Rat pregnane X receptor (rPXR) activation by small molecules, qHTS assay (AID 1346983); conditions: rPXR luciferase reporter cells, One-Glo luminescence, 24 h; max activation: active compounds read high; note: nearly all actives have a fitted effect of over 20% in size
Sequence of Nuclear receptor subfamily 1 group I member 2 (Rattus norvegicus) (Q9R1A7 whole entry, looked up): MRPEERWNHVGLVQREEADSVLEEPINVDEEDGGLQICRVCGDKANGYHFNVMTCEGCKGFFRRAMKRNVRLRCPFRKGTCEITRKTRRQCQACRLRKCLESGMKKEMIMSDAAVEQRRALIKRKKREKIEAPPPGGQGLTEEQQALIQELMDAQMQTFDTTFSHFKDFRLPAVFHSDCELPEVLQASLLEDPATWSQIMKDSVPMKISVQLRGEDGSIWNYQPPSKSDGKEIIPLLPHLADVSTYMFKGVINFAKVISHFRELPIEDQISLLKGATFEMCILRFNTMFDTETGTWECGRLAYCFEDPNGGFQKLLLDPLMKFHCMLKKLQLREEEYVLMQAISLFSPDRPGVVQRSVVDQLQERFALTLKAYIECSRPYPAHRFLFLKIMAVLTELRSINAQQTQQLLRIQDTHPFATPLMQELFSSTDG
Summary of the method: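 Luminescent readout (One-Glo luciferase, 30 min room temperature) followed 24 hr compound treatment at 37 C of rPXR cells plated 2,000 per well and preincubated 5hr; qHTS format with compounds delivered in DMSO.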

[18] = molecular target: Nuclear receptor subfamily 1 group I member 2 (Homo sapiens) (UniProt O75469); test: CYP3A4 induction through human pregnane X receptor (PXR) by small molecules, qHTS assay (AID 1346984); note: nearly all actives have a fitted effect of over 40% in size
Summary of the method: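 DPX-2 HepG2 cells carrying a PXR response element and CYP3A4-promoter luciferase construct, treated with compounds 24 hr at 37C. Then P450-Glo CYP3A4 Luciferin-IPA substrate (3uM final) for 3 hr at 37C, One-Glo added, luminescence read.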

[19] = molecular target: Nuclear receptor subfamily 1 group I member 2 (Homo sapiens) (UniProt O75469); test: Human pregnane X receptor (PXR) activation by small molecules, qHTS assay (AID 1346985); note: nearly all actives have a fitted effect of over 40% in size; note: potency is the fitted concentration of half-maximal effect
Summary of the method: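 DPX-2 cells (HepG2 co-transfected with a PXR response element and a CYP3A4-promoter luciferase construct) were seeded at 2,000 per well, rested 5 hr at 37C, then exposed to DMSO-dissolved compounds for 24 hr. Activation was read as luciferase luminescence.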

| SMILES | Potency [1] | Potency [2] | Potency [3] | Potency [4] | Potency [5] | Potency [6] | Potency [7] | Potency [8] | Potency [9] | Potency [10] | Potency [11] | Potency [12] | Potency [13] | Potency [14] | Potency [15] | Potency [16] | max activation [17] [%] | Potency [18] | Potency [19] |
| --- | --- | --- | --- | --- | --- | --- | --- | --- | --- | --- | --- | --- | --- | --- | --- | --- | --- | --- | --- |
| CNC(=O)Oc1c(C(C)(C)C)cc(C)cc1C(C)(C)C | inactive | inactive | inactive | inactive | inactive | inactive | inactive | inactive | inactive | inactive | inactive | 2.83 µM (active) | 6.33 µM (active) | inactive | inactive | 2.83 µM (active) | – | – | – |
| Cc1ncc2n1-c1ccc(Cl)cc1C(c1ccccc1F)=NC2 | inactive | inactive | inactive | inactive | inactive | 33.5 µM (active) | inactive | inactive | inactive | inactive | inactive | 15.5 µM (active) | 17.4 µM (active) | – | inactive | – | 11.3 | inactive | – |
| CC(C)(C)C(=O)C(Oc1ccc(Cl)cc1)n1cncn1 (configuration not stated) | inactive | inactive | inactive | inactive | inactive | 27.3 µM (active) | inactive | inactive | inactive | inactive | inactive | 3.17 µM (active) | 12.6 µM (active) | 35.5 µM (active) | inactive | 0.399 µM (active) | – | – | – |
| CCS(=O)(=O)C(C)(C)S(=O)(=O)CC | inactive | inactive | inactive | inactive | inactive | inactive | inactive | inactive | – | inactive | – | inactive | inactive | inactive | inactive | inactive | -0.861 | inactive | inactive |
| OCCSCSCCO | inactive | inactive | inactive | inactive | inactive | inactive | inactive | inactive | inactive | inactive | inactive | inactive | inactive | inactive | inactive | inactive | – | – | – |
| O=S(=O)(O)C(F)(F)C(F)(F)C(F)(F)C(F)(F)C(F)(F)C(F)(F)F | inactive | inactive | inactive | inactive | inactive | inactive | inactive | inactive | inactive | inactive | inactive | 79.6 µM (active) | 1.12 µM (active) | inactive | inactive | – | – | – | – |
| CC(C)(C)OC(=O)c1ncn2c1[C@@H]1CCCN1C(=O)c1c(Br)cccc1-2 | inactive | inactive | inactive | inactive | inactive | 13.3 µM (active) | inactive | inactive | inactive | inactive | inactive | inactive | 7.76 µM (active) | inactive | inactive | – | -1.76 | – | 15.8 µM (active) |
| O=C(Oc1ccc(Br)cc1)N1CCN2CCC1CC2 | inactive | inactive | inactive | inactive | inactive | inactive | inactive | inactive | inactive | inactive | inactive | inactive | inactive | inactive | – | – | – | – | – |
